S16 viability: cytotoxicity in S16 Pmp22-F2sN Schwann cells; S16 Pmp22-F2sN Schwann cells viability, CellTiter-Glo, 24 h; Potency, µM (series often up to 57.5 µM), for the others: at the top dose activity change, negative = cytotoxicity, usual class: cytotoxic; hit rate 0.48% among 43,000; AID 1508642; further: on the % scale 0 is the no-effect control and ±100 the full control effect; nearly all actives have a fitted effect of over 65% in size
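CellTiter-Glo counter-screen, qHTS, 1536-well. Cells: S16(c9) Pmp22-F2sN, 500-1,000/well in DMEM + 10% FBS. Cpd 23 nL pin transfer, 24 h, 37C/5% CO2. Read: luminescence, CCD imager.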
mTORC1 inh: reduces mTORC1 signaling in Tsc2 and p53 null MEF cells | hit rate 0.78% among 44,000 | Potency, µM (series often up to 38.3 µM), inactives show at the top dose activity change, negative = inhibition, hits mostly inhibitors | Tsc2-/- p53-/- MEF, phospho-rpS6 immunofluorescence/PI, 24 h;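 further: plate controls were DMSO for no effect and rapamycin for full effect; nearly all actives have a fitted effect of over 50% in size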
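Immunofluorescence of rpS6 phosphorylation in Tsc2-/-, p53-/- MEFs after 24 h compound exposure, normalized to propidium iodide signal. Activity is expressed as % positive cells, thresholded with 7.5 nM rapamycin.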
GALC G270D act: galactocerebrosidase G270D activity enhancement, cell-based | P54803 | 145M-Twi-hGALC-G270D cells (Twitcher mouse brain line with human GALC G270D), HMU-beta-Gal fluorescence, 48 h | Potency, µM (top dose mostly 57.5 µM), actives largely listed as activators | hit rate 0.1% among 45,000 | AID 1159614; further: 0% is about no effect; nearly all actives have a fitted effect of over 65% in size
Target sequence (P54803 whole entry G286D): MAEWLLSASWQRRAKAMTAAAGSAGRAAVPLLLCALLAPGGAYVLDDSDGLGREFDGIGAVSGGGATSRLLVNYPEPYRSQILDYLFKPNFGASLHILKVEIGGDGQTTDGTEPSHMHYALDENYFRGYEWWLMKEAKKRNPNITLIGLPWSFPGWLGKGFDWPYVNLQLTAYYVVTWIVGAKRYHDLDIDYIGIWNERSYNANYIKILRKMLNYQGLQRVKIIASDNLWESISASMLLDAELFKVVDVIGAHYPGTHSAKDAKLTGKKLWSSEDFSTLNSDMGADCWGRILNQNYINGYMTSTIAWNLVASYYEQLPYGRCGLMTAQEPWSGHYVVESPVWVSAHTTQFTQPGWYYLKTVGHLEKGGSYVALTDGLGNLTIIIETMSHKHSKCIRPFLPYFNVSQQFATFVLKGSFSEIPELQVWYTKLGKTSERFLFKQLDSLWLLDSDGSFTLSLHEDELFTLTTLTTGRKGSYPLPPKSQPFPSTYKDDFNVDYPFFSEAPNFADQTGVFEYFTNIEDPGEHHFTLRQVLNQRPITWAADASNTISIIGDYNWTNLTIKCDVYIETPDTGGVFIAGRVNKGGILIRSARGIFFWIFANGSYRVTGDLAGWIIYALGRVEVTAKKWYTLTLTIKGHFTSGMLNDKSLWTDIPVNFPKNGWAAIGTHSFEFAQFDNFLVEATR
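Mutant human GALC (G270D), stably expressed in a Twitcher mouse brain cell line lacking endogenous GALC, is measured in live-treated cells via 6-hexadecanoylamino-4-methylumbelliferyl-β-galactoside hydrolysis (0.1 mM final, pH 5.2) with fluorescent detection.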
OvCa metastasis: blocks SKOV3ip1 adhesion and invasion in omental model; AID 1963576; SKOV3ip1-GFP adhesion/invasion on 3D omental model, fluorescence; hit rate 0.1% among 46,000; Potency, µM (series often up to 45.8 µM), for inactives: at the highest dose activity change, negative = inhibition, hits mostly inhibitors;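 further: plate controls were DMSO wells for no effect and tomatine positive control wells for full effect; nearly all actives have a fitted effect of over 65% in size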
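Primary human omental fibroblast/mesothelial 3D culture pre-formed 48 h. SKOV3ip1-GFP cells added with compounds (0.36-46 umol/L), incubated 2 h RT/16 h 37 C, fixed; GFP cells quantified at 488/509 nm.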
PMP22 txn prim: modulates PMP22 transcription in S16 Schwann cells; AID 1508649; Potency, µM (doses to about 57.5 µM), without a hit: at the highest dose activity change, negative = inhibition, actives largely listed as inhibitors; S16 Pmp22-F2sN Schwann cells (luciferase reporters placed in the Pmp22 gene), FLuc/NLuc coincidence luminescence, 24 h; hit rate 2% among 43,000; active means clear falling dose curves in both reporters; inconclusive means both reporters move, but less clearly or upward; inactive means either reporter flat; the % is the NLuc reporter signal; further: on the % scale 0 is the no-effect control and ±100 the full control effect
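qHTS, 1536-well. Cells seeded, compounds added by pin tool, 24 h 37C. Nano-Glo reagent 1 (lysis/FLuc), 10 min RT, read; Stop&Glo, 10 min RT, read NLuc.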
* = called active by the depositor; i = inactive; ? = inconclusive; . = no result given. Sampled rows, rich in hits. Any-hit rate of the full collection: about 2.6%. Unless noted, the call rests on the fitted dose curve; in most records, active means well fitted curve in the direction sought with a large enough effect; inconclusive means small, poorly fitted or top-dose-only effect, or another doubt; inactive means no such curve, though single readings can be large; an effect the other way counts as inactive or inconclusive. Potency means the concentration at half of the fitted maximal effect.

SMILES	S16 viability	mTORC1 inh	GALC G270D act	OvCa metastasis	PMP22 txn prim
COc1ccc(CNC(=O)c2cc3c(-c4ccc(Cl)cc4)nn(C)c3s2)cc1	11%	-13%	i	-26%	-5%
Cc1cc(OCCCS(C)(=O)=O)cc(C)c1-c1cccc(COc2ccc3c(c2)OC[C@H]3CC(=O)O)c1	.	.	.	-9%	.
Cc1ccc(CN2C(=O)c3ccccc3Sc3ccc(C(=O)NCCCN4CCOCC4)cc32)cc1	-28%	12µM*	i	i	?
CCCN(CCC)CC(O)Cn1cc(/C=C/C(=O)c2ccc(C)cc2)c2ccccc21 (centres undefined)	?	-10%	i	?	?
CCOc1ccc(Oc2nc(NCC(C)C)nc(N3CCOCC3)n2)nn1	0%	-1%	i	1%	-20%
C[C@@]1(c2cc(-c3cncnc3)c(F)cc2F)CCSC(N)=N1	.	.	.	11%	.
C[C@H](O)[C@@H]1C(=O)N2C(C(=O)O)=C(S[C@@H]3CN[C@H](CNS(N)(=O)=O)C3)[C@@H](C)[C@@H]12	.	.	.	19%	.
COc1ccc(C(=O)Nc2c(C(=O)c3ccc(F)cc3)oc3ccccc23)cc1	-1%	1%	i	i	10µM*
O=C(Nc1ccccc1F)c1nc(S(=O)(=O)Cc2ccccc2F)ncc1Cl	6.3µM*	1.2µM*	i	3.2µM*	?
CCOc1ccc(C(=O)Nc2cc(-c3nc4ccccc4s3)ccc2OC)cc1	-4%	?	i	4%	?
CN(C)C1CCN(C(=O)c2ccc(NC(=O)Nc3nc(N4CCOCC4)nc(N4CCOCC4)n3)cc2)CC1	.	.	.	22%	.
Cc1cncn1CCc1nc2c3ccccc3nc(SCC(=O)Nc3cccc(Cl)c3)n2n1	28µM*	?	i	?	?
COc1ccc(C(=O)Nc2cc(-c3nc4ccccc4s3)ccc2OC)cc1	?	16µM*	i	?	?
COc1ccc(C(=O)/C=C/c2cn(CC(O)CN(CC(C)C)CC(C)C)c3ccccc23)cc1 (centres undefined)	-3%	-10%	22µM*	i	?
CC(=O)N1CCCc2cc(S(=O)(=O)N3CCCC(C(=O)N4CCN(c5ccccc5F)CC4)C3)ccc21 (centres undefined)	10µM*	-15%	i	2%	?
COc1ccc(-n2c(/C=C/c3ccccc3F)nc3cc(OC)c(OC)cc3c2=O)cc1Cl	10µM*	5%	i	5%	-29%
O=C(NCC(c1ccco1)S(=O)(=O)c1cccs1)c1ccc(Cl)cc1 (centres undefined)	-10%	0%	i	8%	-24%
COc1cc(=C2C=c3ccccc3=N2)[nH]c1=Cc1[nH]c(C)cc1C	.	.	.	-18%	.
CCc1c(C)sc2c1CCN(C(=O)Nc1cc(OC)c(OC)c(OC)c1)C2c1ccccc1 (centres undefined)	-19%	12%	i	3%	-26%
CCN(CC)c1cc(C)c2cc(NC(=O)/C=C/c3cc(OC)c(OC)c(OC)c3)ccc2n1	?	18µM*	i	?	?
CCOc1ccc(-c2nonc2NC(=O)c2oc3cc(Br)ccc3c2C)cc1	?	-12%	i	-22%	9.5µM*
CCOc1ccc(/C=C/C(=O)Nc2ccc3nc(N(CC)CC)cc(C)c3c2)cc1OC	?	13µM*	i	?	?
Cc1cncn1CCc1nc2c3ccccc3nc(SCC(=O)Nc3ccc(F)cc3)n2n1	5%	0%	i	1%	-20%
CN(C)Cc1cccc(N=C(c2ccccc2)c2c(O)[nH]c3cc(C(=O)N(C)C)ccc23)c1	.	.	.	14%	.
COc1ccc(-c2cc3ccc(O)c(CN4CCCC(C)C4)c3oc2=O)cc1OC (centres undefined)	-2%	-4%	22µM*	-18%	10%
SMILES	S16 viability	mTORC1 inh	GALC G270D act	OvCa metastasis	PMP22 txn prim
COC(=O)N[C@H](C(=O)N1CCC[C@@H]1c1ncc(-c2ccc(-c3ccc(-c4cnc([C@@H]5CCCN5C(=O)[C@@H](NC(=O)OC)C(C)C)[nH]4)cc3)cc2)[nH]1)C(C)C	.	.	.	-8%	.
COCCCNC(=O)c1ccc(Cn2c(=O)c3ccccc3n(Cc3ccccc3C)c2=O)cc1	2%	-16%	i	-24%	?
Cc1ccc(C2c3c(-c4ccccc4O)n[nH]c3C(=O)N2CCc2ccccc2)cc1 (centres undefined)	-25%	16µM*	i	?	?
O=C1NC(O)CCN1[C@@H]1O[C@H](CO)[C@H](O)[C@H]1O (some centres undefined)	.	.	.	-15%	.
CCOc1ccc(Nc2nc(Nc3ccc(OCC)cc3)nc(N3CCOCC3)n2)cc1	4%	2.3µM*	i	-8%	5%
CNCc1ccc(-c2[nH]c3cc(F)cc4c3c2CCNC4=O)cc1	.	.	.	-6%	.
Cc1ccc(C)c(S(=O)(=O)NCC(c2ccco2)S(=O)(=O)c2ccc(F)cc2)c1 (centres undefined)	2%	7.4µM*	i	1%	-5%
Cc1ccc2c(c1)c(=O)c1ccccc1n2CCCC(=O)Nc1c(F)cccc1F	3%	-5%	1.1µM*	i	12%
CCc1ccc(NC(=O)c2ccc3nc(C(C)C)oc3c2)cc1	?	2%	i	3%	?
O=C(Nc1cccc(Br)c1)c1cccc(S(=O)(=O)N2CCCCCC2)c1	.	.	.	-1%	.
Cc1ccc(S(=O)(=O)Nc2cc(Cl)ccc2C(=O)Nc2nc(-c3ccccc3)cs2)cc1	.	.	.	4%	.
Cn1cnc(=N)c2[nH]cnc21	.	.	.	-11%	.
Nc1c(C(=O)NCc2ccccc2)nnn1Cc1cccc(Br)c1	?	-22%	i	i	3µM*
CCCCN1C(=O)C(O)(c2c(C)[nH]c3ccccc23)c2ccccc21 (centres undefined)	?	?	i	-8%	19µM*
Cc1cccc(C(=O)N2CCc3cc(CNS(=O)(=O)c4cccs4)ccc32)c1	-28%	-8%	i	-8%	?
COc1ccc(Nc2c3c(nc4ccc(NC(=O)/C=C/c5cccc(OC)c5OC)cc24)CCCC3)cc1OC	?	3.7µM*	i	5µM*	?

Source: PubChem BioAssay
